# In the supplement of paper PMC8728848:
# The entries come from a sample that favours the strongest signals as a whole.
# B1: SBD-G4S3-SBD (protein)
# chain: MASIPSSASVQLDSYNYDGSTFSGKIYVKNIAYSKKVTVVYADGSDNWNNNGNIIAASFSGPISGSNYEYWTFSASVKGIKEFYIKYEVSGKTYYDNNNSANYQVSTGGGGSGGGGSGGGGSEFASIPSSASVQLDSYNYDGSTFSGKIYVKNIAYSKKVTVVYADGSDNWNNNGNIIAASFSGPISGSNYEYWTFSASVKGIKEFYIKYEVSGKTYYDNNNSANYQVST
# What was measured:
# Assay in all cases: glycan array binding signal (z-score within array); higher = stronger binding
# Details in all cases: glycan notation: IUPAC condensed, linker removed
# [1] = molecular target: GalNAc(b1-3)Gal(a1-4)Gal(b1-4)GlcNAc
# In short: (§1)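 Columns mapping to the same glycan were averaged after glycan names were converted to IUPAC-condensed notation. The data come from 3228 arrays in the Consortium for Functional Glycomics database, limited to those with an available protein sequence. Binding is reported as a within-array Z-score averaged across arrays of one protein sequence and across linkers.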
# [2] = molecular target: Glc(a1-4)Glc(a1-4)Glc(a1-4)Glc
# In short: as §1
# [3] = molecular target: GlcNAc(b1-2)[GlcNAc(b1-4)]Man(a1-3)[GlcNAc(b1-4)][GlcNAc(b1-2)[GlcNAc(b1-6)]Man(a1-6)]Man(b1-4)GlcNAc(b1-4)[Fuc(a1-6)]GlcNAc
# In short: as §1
# [4] = molecular target: GlcNAc(b1-3)Gal(b1-4)GlcNAc(b1-3)Gal(b1-4)GlcNAc(b1-2)[GlcNAc(b1-3)Gal(b1-4)GlcNAc(b1-3)Gal(b1-4)GlcNAc(b1-6)]Man(a1-6)[GlcNAc(b1-3)Gal(b1-4)GlcNAc(b1-3)Gal(b1-4)GlcNAc(b1-2)Man(a1-3)]Man(b1-4)GlcNAc(b1-4)[Fuc(a1-6)]GlcNAc
# In short: as §1
# [5] = molecular target: GlcNAc(b1-3)Gal(b1-4)GlcNAc(b1-6)[GlcNAc(b1-3)]Gal(b1-4)GlcNAc
# In short: as §1
# [6] = molecular target: Man(a1-3)[Man(a1-6)]Man(a1-6)[Man(a1-3)]Man
# In short: as §1
# [7] = molecular target: Man(a1-3)[Man(a1-6)]Man(a1-6)[Man(a1-3)]Man(b1-4)GlcNAc(b1-4)GlcNAc
# In short: as §1
# [8] = molecular target: Neu5Ac(a2-3)Gal(b1-3)GlcNAc(b1-4)Gal(b1-4)Glc
# In short: as §1
# Neu5Ac(a2-3)Gal(b1-4)Glc = molecular target: Neu5Ac(a2-3)Gal(b1-4)Glc
# In short: as §1
# [9] = molecular target: Neu5Ac(a2-3)Gal(b1-4)GlcNAc(b1-3)GalNAc
# In short: as §1
# [10] = molecular target: Neu5Ac(a2-3)Gal(b1-4)[Fuc(a1-3)]GlcNAc(b1-6)[Gal(b1-3)]GalNAc
# In short: as §1
# [11] = molecular target: Neu5Ac(a2-6)Gal(b1-4)GlcNAc(b1-2)Man(a1-3)[Man(a1-6)]Man(b1-4)GlcNAc(b1-4)GlcNAc
# In short: as §1
# [12] = molecular target: Neu5Ac(a2-6)Gal(b1-4)GlcNAc(b1-3)Gal(b1-4)GlcNAc(b1-6)[Gal(b1-3)]GalNAc
# In short: as §1
# [13] = molecular target: Neu5Ac(a2-6)GalNAc(b1-4)GlcNAc6S
# In short: as §1
# [14] = molecular target: Neu5Ac(a2-8)Neu5Ac(a2-8)Neu5Ac
# In short: as §1
# [15] = molecular target: Neu5Gc(a2-3)Gal(b1-3)[Fuc(a1-4)]GlcNAc
# In short: as §1
# [16] = molecular target: Neu5Gc(a2-3)Gal(b1-4)GlcNAc
# In short: as §1
binder,measurement,setting,value
B1,glycan array binding signal (z-score),[1],-0.37
same,glycan array binding signal (z-score),[2],5.44
same,glycan array binding signal (z-score),[3],-0.39
same,glycan array binding signal (z-score),[4],-0.26
same,glycan array binding signal (z-score),[5],-0.406
same,glycan array binding signal (z-score),[6],-0.125
same,glycan array binding signal (z-score),[7],-0.351
same,glycan array binding signal (z-score),[8],-0.389
same,glycan array binding signal (z-score),Neu5Ac(a2-3)Gal(b1-4)Glc,-0.399
same,glycan array binding signal (z-score),[9],-0.327
same,glycan array binding signal (z-score),[10],4.53
same,glycan array binding signal (z-score),[11],0.556
same,glycan array binding signal (z-score),[12],-0.221
same,glycan array binding signal (z-score),[13],-0.365
same,glycan array binding signal (z-score),[14],-0.377
same,glycan array binding signal (z-score),[15],-0.366
same,glycan array binding signal (z-score),[16],-0.326
